FXIIa inh mix = factor XIIa (human) inhibition, mixture screen | P00748 | purified FXIIa, fluorogenic substrate, pooled mixtures | inhibition, % at 5 µM | hit rate 0.2% among 62,000 | AID 684
C1s block = blocks human complement C1s protease activity; P09871; purified C1s, fluorogenic AMC substrate, pooled mixtures; mean inhibition % of two 10-compound mixtures (stronger effect = higher value), % at 5 µM (by protocol); hit rate 0.16% among 62,000; AID 538;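 active means inhibition above 20% in each of the two 10-compound mixture wells holding the compound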
BAP1 block = human BAP1 deubiquitinase inhibition; AID 436; recombinant BAP1, Ub-AMC hydrolysis fluorescence kinetic; stronger effect = lower value; hit rate 0.48% among 72,000; calls only at 20 µM; Q92560;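 active means activity remaining at or below 50% of control, provided the compound also passes the data quality filters; inactive means the rest, including low values that fail the filters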
Cathepsin G inh = blocks human cathepsin G enzyme activity; hit rate 0.2% among 62,000; P08311; inhibition, % at 5 µM (by protocol); purified enzyme, AMC-tetrapeptide fluorescence, pooled mixtures;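 active means inhibition above 20% in each of the two mixture wells holding the compound; inactive means inhibition of 20% or less in either well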
Target sequence (P08311 21-244 limits assumed): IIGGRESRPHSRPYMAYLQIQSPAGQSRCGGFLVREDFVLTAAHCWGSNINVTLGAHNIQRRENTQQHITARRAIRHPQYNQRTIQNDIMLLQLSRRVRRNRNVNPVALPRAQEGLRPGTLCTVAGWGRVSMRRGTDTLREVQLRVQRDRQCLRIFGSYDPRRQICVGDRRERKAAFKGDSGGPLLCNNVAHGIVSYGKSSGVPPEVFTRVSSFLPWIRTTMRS
FXIa inh mix = factor XIa (human) inhibition, mixture screen; hit rate 0.19% among 62,000; AID 680; inhibition, % at 5 µM; purified FXIa, fluorogenic substrate, pooled mixtures; P03951;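 further: each value is inhibition by a whole ten-compound pool holding the compound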
HePTP inhibitor = inhibitors of human HePTP phosphatase; recombinant HePTP phosphatase activity, OD absorbance; hit rate 0.64% among 110,000; inhibition, % at 20 µM; AID 521; in the data active means inhibition above about 50%
Target sequence (P35236 whole entry, looked up): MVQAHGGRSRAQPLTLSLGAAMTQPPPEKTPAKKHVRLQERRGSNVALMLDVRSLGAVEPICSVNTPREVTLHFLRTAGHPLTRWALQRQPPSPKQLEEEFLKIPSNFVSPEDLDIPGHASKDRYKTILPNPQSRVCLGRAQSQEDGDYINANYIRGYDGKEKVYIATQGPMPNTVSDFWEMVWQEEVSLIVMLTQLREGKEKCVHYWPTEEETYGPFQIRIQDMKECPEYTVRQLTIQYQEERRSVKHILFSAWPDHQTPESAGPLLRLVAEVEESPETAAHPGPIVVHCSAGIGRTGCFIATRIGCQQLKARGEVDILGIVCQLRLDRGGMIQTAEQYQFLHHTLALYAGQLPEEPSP
Numbers stand for hits; . = inactive; / = no result given; ! = repeats disagree. The list is not random: actives were taken first. Their share in the collection is about 1.1%. Unless noted, no stated cut-off is given here; in the data, active means inhibition above about 20% (passing the limit was not always enough); inactive means the rest.

SMILES	FXIIa inh mix	C1s block	BAP1 block	Cathepsin G inh	FXIa inh mix	HePTP inhibitor
CC(=O)NS(=O)(=O)c1ccc(NC(=O)/C=C/c2ccc(F)cc2)cc1	/	/	/	/	/	73.5
COc1ccc(S(=O)(=O)N2CCN(Cc3ccc([N+](=O)[O-])cc3)CC2)cc1	/	/	/	/	/	56.6
CCOC(=O)c1ccc(NC(=S)NC(NC(=O)Cc2ccccc2)C(Cl)(Cl)Cl)cc1 (stereo not drawn)	/	/	/	/	/	103.7
COC(=O)c1cccc(-c2ccc(/C=C3/C(=O)NN(c4cccc(Cl)c4)C3=O)o2)c1	/	/	/	/	/	.
CC(=O)Oc1ccc2c(C)cc(=O)oc2c1C	/	/	/	/	/	.
O=C(O)c1cccc2c1NC(c1cccc3ccccc13)C1CC=CC21 (stereo not drawn)	/	/	/	/	/	102.2
O=C(/C=C/c1ccco1)Nc1ncc(Cc2cccc(Cl)c2)s1	/	/	/	/	/	.
CC(C)Oc1ccc(C(=O)NCc2cccnc2)cc1	.	.	.	.	.	104!
Cc1ccc(-c2nn3c(C)nnc3s2)cc1NC(=O)c1ccc(OC(C)C)cc1	.	.	.	.	22	.
Cc1cccc(C(=O)NC(NC(=O)c2cccc(C)c2)c2cccc([N+](=O)[O-])c2)c1	/	/	/	/	/	.
O=C(O)c1cccc2c1NC(c1ccc([N+](=O)[O-])cc1)C1CC=CC21 (stereo not drawn)	/	/	/	/	/	103.1
O=C(C(Sc1ccccc1)c1ccccc1)N1CCCC1 (stereo not drawn)	/	/	/	/	/	102
O=C(COc1ccccc1Cl)NNC(=O)c1ccncc1	/	/	/	/	/	101
O=C1NC(=Nc2ccc(O)cc2)S/C1=C\c1ccc([N+](=O)[O-])cc1	/	/	/	/	/	93
COc1ccc(C(=O)Nc2cc(C(F)(F)F)cc(C(F)(F)F)c2)cc1	/	/	/	/	/	104
CCOc1ccc2nc(C)c(C/C=C(/C)Cl)c(Cl)c2c1	/	/	/	/	/	.
COc1cc2[nH]c(=S)n(CC3CCCO3)c(=O)c2cc1OC (stereo not drawn)	.	.	.	.	.	.
COc1ccc(/C=N/NC(=O)CCNc2n[nH]c(=O)[nH]c2=O)cc1	/	/	/	/	/	.
O=C(NN=C1CCCCCC1)c1ccc(Cl)c(Cl)c1	/	/	/	/	/	.
O=C1NN(c2cccc(Cl)c2)C(=O)/C1=C\c1ccc(-c2cccc(C(=O)O)c2)o1	/	/	/	/	/	102
COc1ccc2[nH]c(=O)c(CN(Cc3nnnn3Cc3ccc(F)cc3)CC3CCCO3)cc2c1 (stereo not drawn)	21	.	/	.	.	.
CC(=O)Nc1cccc(NC(=O)Nc2ccc(C(C)=O)cc2)c1	.	.	.	.	25	.
O=C(/C=C/c1ccc(F)cc1)Nc1ccc(F)cc1	/	/	/	/	/	.
O=C(COC(=O)c1cnccn1)c1ccc(OC(=O)c2ccccc2)cc1	.	26	.	.	.	.
COc1ccc(NC(=O)C2CCCN(Cc3ccccc3)C2)cc1OC1CCCC1 (stereo not drawn)	/	/	/	/	/	.
SMILES	FXIIa inh mix	C1s block	BAP1 block	Cathepsin G inh	FXIa inh mix	HePTP inhibitor
Nc1n[nH]c(N)c1N=Nc1ccccc1F	/	/	/	/	/	103
COc1ccc(S(=O)(=O)n2nc(OC(=O)c3cccs3)cc2N)cc1	.	.	.	38	.	.
COc1cc(NC(=O)c2cccc(C)c2)cc(OC)c1	/	/	/	/	/	.
CCOC(=O)c1ccc(NC(=S)NC(NC(=O)c2ccccc2)C(Cl)(Cl)Cl)cc1 (stereo not drawn)	/	/	/	/	/	.
CCCOc1ccc(C(=O)Nc2nc(-c3ccccc3)cs2)cc1	/	/	/	/	/	.
Cc1ccc(-n2[nH]c(=O)c(/C=c3/c(C)c(C#N)c4nc5ccccc5n4c3=O)c2O)cc1C	/	/	/	/	/	102
CCOc1ccc(S(=O)(=O)N(CC(=O)N(CC)CC)c2ccc(C)cc2)cc1	/	/	/	/	/	.
CCCOC(=O)c1c(-c2ccc(OC)c(OC)c2)csc1N	/	/	/	/	/	104
NNc1ccc(/C=C/c2ccc(NN)cc2S(=O)(=O)O)c(S(=O)(=O)O)c1	/	/	/	/	/	94
COCC(C)NC(=O)c1noc2c1CCc1cc(OC)ccc1-2 (stereo not drawn)	.	.	.	39	.	.
O=C(O)CCCN1C(=O)C(=O)/C(=C(/O)c2ccccc2)C1c1ccccc1[N+](=O)[O-] (stereo not drawn)	/	/	/	/	/	.
CCCCn1c(SCC(=O)NC(C)(C)C)nnc1-c1ccco1	21	.	.	.	.	.
Cc1ccc(-n2nc3cc(C)c(NC(=O)Cc4ccccc4)cc3n2)cc1	/	/	/	/	/	63
Cc1cc(NC(=O)c2noc3c2CCc2ccccc2-3)n(-c2ccccc2)n1	.	.	.	58.7	.	.
CC1(C)Cc2c(sc(NC(=O)C3(c4ccccc4)CCCC3)c2C#N)CO1	/	/	/	/	/	106
COc1cc(NC(=O)c2ccc(OC)c(OC)c2)ccc1NC(=O)c1ccco1	/	/	/	/	/	.
O=c1[nH]c2ccc(Cl)cc2c(-c2ccccc2)c1N1CCOCC1	.	.	.	.	.	.
COCC(C)NC(=O)c1cc(-c2ccccc2OC)on1 (stereo not drawn)	.	.	.	.	.	.
Cc1nn(C(C)(C)C)c(OC(=O)c2cccs2)c1S(=O)(=O)c1ccccc1	.	.	.	.	.	.
CCOC(=O)c1ccc(N2NC(=O)/C(=C/c3ccccc3)C2=O)cc1	/	/	/	/	/	.
NC(=O)c1ccccc1NC(=O)CN1CCOCC1	.	.	.	.	20	.
O=C(O)C1Nc2c(cccc2[N+](=O)[O-])C2C=CCC12 (stereo not drawn)	/	/	/	/	/	103.5
CCOC(=O)/C(=C\c1ccncc1)C(=O)c1cc(C(C)=O)c(Nc2ccccc2)s1	/	/	/	/	/	.
COC(=O)c1cccc(-c2ccc(/C=C3\C(=O)N(c4cccc(C(=O)O)c4)N=C3C)o2)c1	/	/	/	/	/	102
Cc1ccc(-c2nc3cc(Cl)ccc3o2)cc1NC(=O)C(C)C	/	/	/	/	/	.
SMILES	FXIIa inh mix	C1s block	BAP1 block	Cathepsin G inh	FXIa inh mix	HePTP inhibitor
O=C(COc1ccccc1[N+](=O)[O-])Nc1ccc(-c2nc3ncccc3o2)cc1	/	/	/	/	/	65.0
O=C(NNc1ccccc1)C(O)(Cc1ccccc1)Cc1ccccc1	/	/	/	/	/	.
COc1cccc(C2NC(=O)NC(C)=C2C(=O)Nc2cccc(C)c2C)c1 (stereo not drawn)	21	.	.	.	.	.
COC(=O)c1ccc(C(=O)OC)c(NC(=O)c2cc(Cl)ccc2Cl)c1	/	/	/	/	/	102.1
COc1ccc(OC)c(NC(=S)NC(NC(=O)c2ccccc2Br)C(Cl)(Cl)Cl)c1 (stereo not drawn)	/	/	/	/	/	.
O=C1NC(=Nc2ccc(Br)cc2)S/C1=C\c1ccc([N+](=O)[O-])cc1	/	/	/	/	/	.
CC(=O)Nc1ccc(OC(=O)c2c(F)cccc2F)cc1	/	/	/	/	/	90
O=C1C(Nc2cccc(C(F)(F)F)c2)=C(N2CCCCC2)C(=O)c2ccccc21	/	/	/	/	/	.
CCCOc1ccc(C(=O)Nc2scc(-c3ccc(F)cc3)c2C(=O)OC)cc1	/	/	/	/	/	.
CCOc1cc(C(=O)Nc2ccc(OC)cc2)cc(OCC)c1OCC	/	/	/	/	/	.
Cc1ccc(S(=O)(=O)N2CCN(S(C)(=O)=O)C2C(C)C)cc1 (stereo not drawn)	/	/	/	/	/	96
CCCCC(=O)Nc1ccc(NC(=O)c2cccnc2)cn1	.	21	.	.	.	.
CCOC(=O)N1CCC(NC(=O)C2CCCN(Cc3nc(-c4cccc(Cl)c4)oc3C)C2)CC1 (stereo not drawn)	.	.	.	.	21.2	.
O=C(/C=C/Nc1cc(Cl)cc(Cl)c1)c1ccccc1	/	/	/	/	/	.
O=C1CSC2(C(=O)Nc3ccccc32)N1c1cccc(C(F)(F)F)c1 (stereo not drawn)	/	/	/	/	/	.
Cc1cc(NC(=O)Nc2cc(C)nn2-c2ccccc2)n(-c2ccccc2)n1	.	.	.	.	.	.
COc1ccc(N2C(=O)NC(=O)/C(=C/c3cc(Cl)cc(OC)c3O)C2=O)cc1	/	/	/	/	/	.
